GLP1R ag: GLP-1 receptor (human) agonism. P43220. HEK293 GLP-1R CRE-luciferase, luminescence, 4-6 h; cells express a hypersensitive GLP-1R form. Potency, µM (doses to about 45.6 µM), usual class: activators. hit rate 0.007% among 380,000. AID 624172
GLP1R cytotox: cytotoxicity in counter-screen for GLP-1R inverse agonists; hit rate 0.13% among 410,000; Potency, µM (titrated, usually from 38.3 µM), hits mostly inhibitors; AID 624418; HEK293 cAMP-luciferase reporter cells, luminescence, 24 h;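 further: loss of luciferase light is scored as toxicity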
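Cells in DMEM/10% Nu serum/1% pen-strep, 1536-well format. Pre-incubated 12 h, dosed with 23 nL compound, incubated a further 24 h. Luciferase detection, 12 min at room temp, luminescence.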
ClpP mod: qHTS Assay for Activators of ClpP | ATP-dependent Clp protease proteolytic subunit (Bacillus subtilis (strain 168)), P80244 | purified B. subtilis ClpP, FRET peptide cleavage, 20 min | Potency, µM (doses to about 57.5 µM) | hit rate 1.9% among 340,000; active means well fitted falling curve with a large enough effect; inconclusive means small, poorly fitted or top-dose-only effect; inactive means no such curve, though single readings can be large or run the other way; further: the source files actives as falling curves though it sought activators and does not explain the sign; nearly all actives have a fitted effect of over 65% in size
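ClpP 10 microg/mL final, pH 8 Tris/KCl buffer with BSA, glycerol, Tween-20; compound pinned in; FRET-FV substrate; RT 20 min; Ex320/Em430; ΔFRET vs ADEP 5.8 microM, DMSO, no enzyme.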
GLP1R inv ag: acts as inverse agonist at human GLP-1 receptor. P43220. HEK293 GLP-1R CRE-luciferase, luminescence, 24 h; GLP-1R form is constitutively active. Potency, µM (titrated, usually from 38.3 µM), most hits filed as inhibitors. hit rate 1.6% among 410,000. AID 624417; further: nearly all actives have a fitted effect of over 55% in size
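Inverse agonism was detected as reduced cAMP-driven luciferase luminescence after 24 h compound treatment. The cells were HEK293 clones expressing constitutively active human GLP-1R with the reporter. Reporter-only and GPR119 cell lines served as counterscreen controls.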
D3 antag: D3 dopamine receptor (human) antagonism | P35462 | max response, negative = inhibition, % | hit rate 2.5% among 360,000 | D3R cells, DiscoveRx beta-arrestin luminescence, antagonist mode; active compounds read low; in the data active means max response below about -50%; inconclusive means no clear call, values can overlap the other calls
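Cells expressing the human receptor were seeded at 1500 cells/well, incubated overnight at 37 degrees C in 5% CO2, then exposed to library compounds with dopamine controls for 90 minutes at 37 degrees C before luminescent detection.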
DRD3 agonist: D3 dopamine receptor (human) agonism; P35462; D3R DiscoveRx beta-arrestin cells, luminescence, 90 min; max activation, %; hit rate 0.58% among 410,000; in the data active means max activation above about 30%
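Agonist mode: compounds and dopamine controls were applied to plated cells for 90 min at 37 degrees C after an overnight attachment at 1500 cells/well. Luminescent read-out followed 30 - 60 minutes at room temperature with DiscoveRx detection reagent.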
Large screens that a line does not name were inactive. The list is not random: actives were taken first. Their share in the collection is about 5.7%. Unless noted, the call rests on the fitted dose curve; in most records, active means well fitted curve in the direction sought with a large enough effect; inconclusive means small, poorly fitted or top-dose-only effect, or another doubt; inactive means no such curve, though single readings can be large; an effect the other way counts as inactive or inconclusive.

COc1ccccc1NC(=O)c1cn(-c2ccccc2)nc1-c1ccccc1	ClpP mod inconclusive, GLP1R inv ag inconclusive (no result: GLP1R ag, D3 antag)
Cc1cc(C)nc(SCc2cc(=O)c(OC(=O)c3ccc(S(=O)(=O)N(C)C)cc3)co2)n1	ClpP mod 2.82µM
Cc1[nH]n(-c2cccc(Cl)c2)c(=O)c1-c1ccccc1	D3 antag -52
O=C(Cn1c(Cn2c(-c3cnccn3)nc3ccccc32)nc2ccccc21)c1ccc(OC(F)(F)F)cc1	none
Cc1nn(Cc2c(F)c(F)c(F)c(F)c2F)c(C)c1NC(=O)c1ccc(COc2ccc(Cl)cc2Cl)o1	GLP1R inv ag 5µM
CN(C)c1ccc(CNC(=O)c2ccc3c(c2)N(C)C(=O)C2CCCCN32)cc1 (stereo not drawn)	none (no result: GLP1R ag, D3 antag)
COCCNc1nnc(SC(C)C(=O)Nc2ccc(-c3nc4ccc(C)cc4s3)cc2)s1 (stereo not drawn)	ClpP mod 18µM, GLP1R inv ag inconclusive
O=C(O)CSc1cc(NS(=O)(=O)c2cccc([N+](=O)[O-])c2)c2ccccc2c1O	D3 antag -51
C[C@@H]1CC=C[C@@H]2[C@H]1C(=O)N(Cc1ccccc1)[C@H]2c1ccccc1Br	none
O=C(NCCc1nc2ccccc2n1Cc1ccccc1F)c1ccc(F)cc1	none (no result: GLP1R ag, D3 antag)
CC1=NN(C(N)=S)C(=O)C1N=Nc1ccc(O)cc1 (stereo not drawn)	GLP1R inv ag inconclusive, D3 antag -66.2 (no result: ClpP mod)
COc1ccc(-c2ccc(NS(=O)(=O)c3cc(C)c(C)cc3C)cc2)nn1	none (no result: GLP1R ag, D3 antag)
Cc1nnc(N2C(=O)c3cccc4cccc(c34)C2=O)s1	ClpP mod 28.2µM
CC(=O)c1cccc(NC(=O)CN2C(=O)COc3ccc(Cl)cc32)c1	D3 antag -94
O=C(COC(=O)CN1C(=O)C2CCCCC2C1=O)Nc1c(Cl)cccc1Cl (stereo not drawn)	none
O=C(NCCCN1CCN(Cc2ccccc2Cl)CC1)Nc1ccccc1	none
Cc1ccc(NS(=O)(=O)c2cc(Br)cc3c2N(C(=O)C2CC2)CC3)cc1C	GLP1R inv ag inconclusive (no result: GLP1R ag, D3 antag)
Fc1ccc(C(c2nnnn2CCc2ccccc2)N2CCCc3ccccc32)cc1 (stereo not drawn)	GLP1R inv ag 2.8µM
Oc1ccccc1/C=N/NC(=S)NC1CC2C=CC1C2 (stereo not drawn)	GLP1R ag inconclusive, GLP1R inv ag 7.94µM (no result: ClpP mod)
O=C(Nc1ccccc1Cl)C1CCN(c2nc3ccccc3nc2C(F)(F)F)CC1	none (no result: GLP1R ag, D3 antag)
CCOC(=O)c1cc2c(=O)n3ccccc3nc2n(CCCOC)c1=NC(C)=O	ClpP mod 35µM
CN1C(C(=O)c2ccccc2)=C(N)c2ccccc2S1(=O)=O	none
CCOC(=O)c1c(C)n(C)c2ccc(OCC(O)CNCCc3ccccc3)cc12 (stereo not drawn)	GLP1R cytotox inconclusive, GLP1R inv ag 11µM
O=C(Nc1ccon1)c1cnc2sccn2c1=O	ClpP mod 20µM
COC(=O)c1ccccc1NC1OC(=O)c2ccccc21 (stereo not drawn)	ClpP mod 32µM
CC(C)C[C@@H](CN1CCCC1CN1C(=S)NC[C@@H]1Cc1ccc(O)cc1)N1C[C@H](Cc2ccc(O)cc2)N(CC2CCCCC2)C1=S (stereo partly drawn)	GLP1R cytotox inconclusive, GLP1R inv ag 11µM
CCc1nc2c(OCc3ccc(F)c(F)c3)cccn2c1N(C)C(=O)C1CC1	none
Cc1cccc(C)c1-n1nnnc1C(c1ccccc1)N1CCN(C/C=C/c2ccccc2)CC1 (stereo not drawn)	GLP1R inv ag inconclusive, D3 antag -133
CCOc1cccc(C2Nc3ccccc3-c3cc(C)nn32)c1O (stereo not drawn)	none (no result: GLP1R ag, D3 antag)
S=c1[nH]nc(C23CC4CC(CC(C4)C2)C3)n1Cc1ccco1	GLP1R inv ag 7.9µM
O=C(Cn1c(=O)n(-c2ccccc2Cl)c(=O)c2sc3ccccc3c21)N1CCCC1	none (no result: D3 antag)
Cc1cccc2nc(-c3cccnc3)c(Nc3ccc(C(C)C)cc3)n12	GLP1R inv ag 10µM (no result: GLP1R ag, D3 antag)
Cc1ccc(S(=O)(=O)N2c3ccccc3CC2C)cc1 (stereo not drawn)	GLP1R inv ag inconclusive (no result: ClpP mod)
Cc1cccc(N=Nc2ccc(O)c3ncccc23)c1	D3 antag -101
CC(C)(C)NC(=O)C(c1ccc(O)cc1)N(C(=O)Cn1nnc(-c2ccc(F)cc2)n1)c1ccccc1F (stereo not drawn)	GLP1R inv ag 8.9µM, D3 antag inconclusive
O=C(OCCOc1cccc(Cl)c1)c1cc(S(=O)(=O)N2CCCCC2)ccc1N1CCOCC1	ClpP mod inconclusive, GLP1R inv ag 5.62µM
CCOc1ccc(NC(=O)CN(C)C(=O)CCCOc2ccc(Br)cc2)cc1OCC	GLP1R inv ag 10µM
O=S(Cc1ccccc1)c1ccccc1 (stereo not drawn)	none
COc1ccc(C(CNC(=O)CNC(=O)c2ccccc2)N2CCCC2)cc1 (stereo not drawn)	D3 antag inconclusive
O=C(CN1C(=O)CC(c2ccco2)Sc2ccccc21)Nc1cccc(C(F)(F)F)c1 (stereo not drawn)	GLP1R inv ag inconclusive (no result: D3 antag)
CCCSc1ccc2nc(-c3ccccc3)cn2c1	ClpP mod 22µM, GLP1R inv ag 2.5µM
C=C(C)C1CC=C(CN2CC(C)OC(C)C2)CC1 (stereo not drawn)	none
Cc1ccccc1CNc1nc(N(C)C)nc2c1cnn2C	GLP1R inv ag inconclusive (no result: GLP1R ag, D3 antag)
CC(=O)N1CCc2cc(Br)cc(S(=O)(=O)N3CCN(c4cccc(C)c4)C(C)C3)c21 (stereo not drawn)	none (no result: GLP1R ag, D3 antag)
Clc1ccc(C2=CC(c3ccco3)n3ncnc3N2)cc1 (stereo not drawn)	ClpP mod 32µM
O=C(Cn1cc(COc2ccc(Br)cc2)nn1)c1ccc(O)cc1	GLP1R inv ag inconclusive
COc1ccc(-c2nc(SCC(=O)Nc3c(C)cc(C)cc3C)n[nH]2)cc1	none (no result: GLP1R ag, D3 antag)
COc1ccc(CCNC(=O)CCCn2c(=O)c3cccn3c3ccc(F)cc32)cc1OC	none (no result: GLP1R ag, D3 antag)
COc1ccc(-c2noc(CCC(=O)N3CCN(c4ccccc4C(F)(F)F)CC3)n2)cc1	GLP1R inv ag inconclusive, DRD3 agonist 31
C=C(CN(C)C)C(=O)c1ccc(OC2OC(COC(C)=O)C(OC(C)=O)C(OC(C)=O)C2OC(C)=O)cc1 (stereo not drawn)	GLP1R cytotox inconclusive, ClpP mod inconclusive, GLP1R inv ag inconclusive, D3 antag -81.8
Oc1c(C(Nc2ccccn2)c2ccccc2)ccc2cccnc12 (stereo not drawn)	none (no result: GLP1R ag, GLP1R cytotox, GLP1R inv ag, D3 antag, DRD3 agonist)
Cc1ccc(C2NC(=O)c3c(sc4c3CCN(C)C4)N2)o1 (stereo not drawn)	ClpP mod 28µM
Cc1c(O)ccc(/C=N/Nc2nc(-c3cccnc3)nc3ccccc23)c1O	GLP1R cytotox inconclusive, GLP1R inv ag 10µM
CCCC1=C(C(=O)OCC)C(c2ccco2)C(C#N)=C(N)O1 (stereo not drawn)	DRD3 agonist 48
CCCCOc1ccc(C(O)C(CN2CCOCC2)c2ccccc2)cc1 (stereo not drawn)	GLP1R inv ag 10µM
Cc1onc(-c2ccccc2Cl)c1C(=O)NC(=S)Nc1ccc(C(C)C)cc1	GLP1R inv ag 3.98µM
Cc1ccc(C)c(N=Nc2ccc(O)c3ncccc23)c1	GLP1R inv ag inconclusive, D3 antag inconclusive
COc1cc(-c2nc(Cn3nnc(C(=O)Nc4ccccc4)c3C)c(C)o2)cc(OC)c1OC	ClpP mod 28µM (no result: D3 antag)
COc1ccc(NC(=O)Cc2ccc(NC(=O)N3CCCCc4ccccc43)cc2)c(OC)c1	GLP1R inv ag inconclusive (no result: GLP1R ag, D3 antag)
Cc1ccc2nc(-c3ccc(NC(=O)CN(c4ccccc4C)S(C)(=O)=O)cc3)sc2c1	ClpP mod 25.1µM, GLP1R inv ag inconclusive
Cc1ccccc1CSc1cn(CC(=O)N2CCCCC2)c2ccccc12	GLP1R inv ag inconclusive (no result: GLP1R ag, D3 antag)

Screens (PubChem)
